Measured values as given in PubChem BioAssay AID1159580 (chemical genetic matrix, 2015).
Where “and” joins values, the source holds several entries; their conditions need not be identical. Equal values may be shown once. Hit rate of the full screen: of about 5,500 compounds, about 2,000 (36%) were called active. About 18% were inconclusive and are not listed. Rule as the data show it: active = normalized growth mostly below about 0.91 (no sharp cut-off); inconclusive = no clear call, values can overlap the other calls; inactive = mostly above about 0.92. Some of the results follow.

Assay: chemical genetic growth profiling, strain panel (AID 1159580);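 also: tested at 20 µM; growth read once vehicle control cultures reached saturation at 30 °C; 1 = growth at the plate median or of vehicle wells; lower values mean less growth of the strain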
Settings: S. cerevisiae deletion strains, growth OD

Measured: normalized growth

NC(CO)C(=O)NNCc1ccc(O)c(O)c1O (configuration not stated)
active: locus YGR229C, strain SMI1, active compounds read low 0.775 | locus YHR027C, strain rpn1, active compounds read low 0.911
inactive: locus YAL013W, strain DEP1, active compounds read low 0.941 | locus YAL021C, strain ccr4, active compounds read low 0.96 | locus YAL026C, strain drs2, active compounds read low 0.977 | locus YAL030W, strain snc1, active compounds read low 0.986 | locus YAL040C, strain CLN3, active compounds read low 0.967 | locus YBL061C, strain skt5, active compounds read low 0.999 | locus YBR009C, strain hhf1, active compounds read low 0.971 | locus YBR021W, strain FUR4, active compounds read low 1.02 | locus YBR023C, strain chs3, active compounds read low 0.984 | locus YBR171W, strain sec66, active compounds read low 0.996 | locus YBR229C, strain ROT2, active compounds read low 1.02 | locus YBR231C, strain swc5, active compounds read low 1 | locus YBR279W, strain paf1, active compounds read low 0.97 | locus YCL011C, strain gbp2, active compounds read low 0.946 | locus YCL016C, strain dcc1, active compounds read low 0.977 | locus YCL029C, strain bik1, active compounds read low 0.997 | locus YCL069W, strain vba3, active compounds read low 0.968 | locus YCR088W, strain abp1, active compounds read low 1 | locus YDL005C, strain med2, active compounds read low 1.01 | locus YDL035C, strain GPR1, active compounds read low 1.02 | locus YDL040C, strain nat1, active compounds read low 1.01 | locus YDL074C, strain BRE1, active compounds read low 0.98 | locus YDL101C, strain DUN1, active compounds read low 0.99 | locus YDL185W, strain tfp1, active compounds read low 1 | locus YDL192W, strain arf1, active compounds read low 0.998 | locus YDR001C, strain nth1, active compounds read low 0.982 | locus YDR069C, strain doa4, active compounds read low 0.966 | locus YDR101C, strain arx1, active compounds read low 0.971 | locus YDR137W, strain rgp1, active compounds read low 0.91 | locus YDR150W, strain NUM1, active compounds read low 1.03 | locus YDR159W, strain sac3, active compounds read low 1.02 | locus YDR162C, strain NBP2, active compounds read low 1.02 | locus YDR195W, strain ref2 1.03 | locus YDR297W, strain sur2, active compounds read low 0.994 | locus YDR318W, strain mcm21, active compounds read low 1 | locus YDR334W, strain swr1, active compounds read low 0.982 | locus YDR335W, strain msn5, active compounds read low 0.995 | locus YDR363W, strain ESC2, active compounds read low 0.968 | locus YDR388W, active compounds read low 0.99 | locus YDR392W, strain spt3, active compounds read low 1.03 | locus YDR502C, strain sam2, active compounds read low 0.988 | locus YEL003W, strain gim4, active compounds read low 0.981 | locus YEL037C, strain rad23, active compounds read low 0.98 | locus YEL061C, strain CIN8 (second series), active compounds read low 0.981 | locus YEL061C, strain CIN8, active compounds read low 1.01 | locus YER002W, strain NOP16, active compounds read low 1 | locus YER015W, strain faa2, active compounds read low 0.947 | locus YER016W, strain bim1, active compounds read low 0.994 | locus YER110C, active compounds read low 0.984 | locus YER111C, strain swi4, active compounds read low 0.966 | locus YER155C, strain BEM2 (second series), active compounds read low 1.08 | locus YER155C, strain BEM2, active compounds read low 1 | locus YER167W, strain BCK2, active compounds read low 1.02 | locus YFR010W, strain ubp6, active compounds read low 0.989 | locus YGL078C, strain dbp3, active compounds read low 0.993 | locus YGL086W, strain mad1, active compounds read low 0.993 | locus YGL167C, strain pmr1, active compounds read low 0.996 | locus YGL173C, strain kem1, active compounds read low 1.01 | locus YGL227W, strain vid30, active compounds read low 1.01 | locus YGL240W, strain doc1, active compounds read low 1.06 | locus YGL248W, strain PDE1, active compounds read low 1.01 | locus YGL253W, strain hxk2, active compounds read low 0.958 | locus YGR078C, strain PAC10, active compounds read low 0.995 | locus YGR135W, strain pre9, active compounds read low 0.994 | locus YGR252W, strain gcn5, active compounds read low 0.986 | locus YHR013C, strain ard1, active compounds read low 0.987 | locus YHR030C, strain SLT2, active compounds read low 1.02 and 1.05 | locus YHR079C, strain IRE1 (second series), active compounds read low 1 | locus YHR079C, strain IRE1, active compounds read low 1.06 | locus YHR094C, strain hxt1, active compounds read low 1.01 | locus YHR129C, strain ARP1, active compounds read low 1.01 | locus YHR142W, strain chs7, active compounds read low 0.964 | locus YHR200W, strain rpn10, active compounds read low 0.986 | locus YIL066C, strain RNR3, active compounds read low 1.03 | locus YIL073C, strain SPO22, active compounds read low 0.985 | locus YIL125W, strain kgd1, active compounds read low 0.995 | locus YIR030C, strain dcg1, active compounds read low 0.984 | locus YJL092W, strain hpr5, active compounds read low 0.996 | locus YJL095W, strain BCK1 (second series), active compounds read low 1 | locus YJL095W, strain BCK1, active compounds read low 1.01 and 1.05 | locus YJL115W, strain asf1, active compounds read low 1 | locus YJL129C, strain trk1, active compounds read low 1.06 | locus YJL134W, strain LCB3, active compounds read low 1.01 | locus YJL154C, strain vps35, active compounds read low 0.993 | locus YJL164C, strain tpk1, active compounds read low 0.953 | locus YJL166W, strain qcr8, active compounds read low 1.02 | locus YJL168C, strain set2, active compounds read low 1 | locus YJL187C, strain SWE1 (second series), active compounds read low 0.988 | locus YJL187C, strain SWE1, active compounds read low 0.983 | locus YJR043C, strain POL32, active compounds read low 1.02
